From the supplement of paper PMC12067093, “Discovery and optimisation of a covalent ligand for TRIM25 and its application to targeted protein ubiquitination” (Chemical Science, 2025) come the findings set out here.

Of roughly 21,000 targets only a part is listed; those with the largest changes were picked by preference.
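Further: competitive chemoproteomic profiling in live THP-1 cells with an iodoacetamide desthiobiotin (IA-DTB) probe, comparing probe-labelled peptide intensities in compound-treated cells against DMSO-treated controls.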

Chain of UniProt Q6NUM6 (Q6NUM6 whole entry): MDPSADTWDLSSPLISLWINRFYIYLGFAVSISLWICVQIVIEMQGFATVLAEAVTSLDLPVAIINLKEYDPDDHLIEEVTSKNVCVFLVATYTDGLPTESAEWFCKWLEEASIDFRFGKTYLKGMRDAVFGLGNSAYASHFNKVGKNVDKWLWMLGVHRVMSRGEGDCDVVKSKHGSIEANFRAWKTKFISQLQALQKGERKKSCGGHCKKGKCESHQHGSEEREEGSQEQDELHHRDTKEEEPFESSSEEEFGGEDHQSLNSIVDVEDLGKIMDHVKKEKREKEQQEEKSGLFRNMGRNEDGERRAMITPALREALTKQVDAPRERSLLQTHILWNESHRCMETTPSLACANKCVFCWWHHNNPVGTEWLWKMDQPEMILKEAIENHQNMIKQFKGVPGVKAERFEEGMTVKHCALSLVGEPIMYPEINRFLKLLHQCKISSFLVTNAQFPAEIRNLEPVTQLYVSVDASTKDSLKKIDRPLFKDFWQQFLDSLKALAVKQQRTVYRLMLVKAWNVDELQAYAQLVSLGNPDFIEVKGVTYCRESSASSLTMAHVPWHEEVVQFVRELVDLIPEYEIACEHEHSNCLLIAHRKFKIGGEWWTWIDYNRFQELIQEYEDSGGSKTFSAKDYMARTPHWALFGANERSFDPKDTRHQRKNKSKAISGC
Chain of UniProt Q9Y2K6 (Q9Y2K6 whole entry, looked up): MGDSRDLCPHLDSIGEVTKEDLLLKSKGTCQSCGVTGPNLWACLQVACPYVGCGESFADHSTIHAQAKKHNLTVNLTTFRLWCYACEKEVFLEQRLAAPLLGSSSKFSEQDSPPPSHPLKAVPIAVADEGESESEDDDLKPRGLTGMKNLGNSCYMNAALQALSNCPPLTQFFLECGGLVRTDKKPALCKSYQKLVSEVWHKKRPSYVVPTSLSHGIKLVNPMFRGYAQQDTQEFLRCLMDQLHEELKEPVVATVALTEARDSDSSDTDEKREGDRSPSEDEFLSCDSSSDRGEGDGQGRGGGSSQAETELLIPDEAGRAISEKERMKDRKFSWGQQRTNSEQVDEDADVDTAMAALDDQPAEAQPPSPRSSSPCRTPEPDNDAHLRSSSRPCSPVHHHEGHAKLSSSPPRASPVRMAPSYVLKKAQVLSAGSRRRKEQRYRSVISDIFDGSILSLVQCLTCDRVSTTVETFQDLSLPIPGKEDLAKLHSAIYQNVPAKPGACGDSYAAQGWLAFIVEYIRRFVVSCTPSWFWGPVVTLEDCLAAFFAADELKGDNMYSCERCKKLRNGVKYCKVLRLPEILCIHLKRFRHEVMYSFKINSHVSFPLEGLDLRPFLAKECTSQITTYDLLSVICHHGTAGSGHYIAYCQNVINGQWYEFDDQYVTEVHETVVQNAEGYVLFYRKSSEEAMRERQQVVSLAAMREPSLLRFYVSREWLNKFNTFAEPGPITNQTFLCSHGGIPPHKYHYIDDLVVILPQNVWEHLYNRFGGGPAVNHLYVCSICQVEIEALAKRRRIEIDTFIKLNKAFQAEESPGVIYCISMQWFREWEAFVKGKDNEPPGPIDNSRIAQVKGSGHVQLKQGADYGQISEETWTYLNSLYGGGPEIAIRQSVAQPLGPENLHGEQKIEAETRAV
Chain of UniProt Q01831 (Q01831 whole entry, looked up): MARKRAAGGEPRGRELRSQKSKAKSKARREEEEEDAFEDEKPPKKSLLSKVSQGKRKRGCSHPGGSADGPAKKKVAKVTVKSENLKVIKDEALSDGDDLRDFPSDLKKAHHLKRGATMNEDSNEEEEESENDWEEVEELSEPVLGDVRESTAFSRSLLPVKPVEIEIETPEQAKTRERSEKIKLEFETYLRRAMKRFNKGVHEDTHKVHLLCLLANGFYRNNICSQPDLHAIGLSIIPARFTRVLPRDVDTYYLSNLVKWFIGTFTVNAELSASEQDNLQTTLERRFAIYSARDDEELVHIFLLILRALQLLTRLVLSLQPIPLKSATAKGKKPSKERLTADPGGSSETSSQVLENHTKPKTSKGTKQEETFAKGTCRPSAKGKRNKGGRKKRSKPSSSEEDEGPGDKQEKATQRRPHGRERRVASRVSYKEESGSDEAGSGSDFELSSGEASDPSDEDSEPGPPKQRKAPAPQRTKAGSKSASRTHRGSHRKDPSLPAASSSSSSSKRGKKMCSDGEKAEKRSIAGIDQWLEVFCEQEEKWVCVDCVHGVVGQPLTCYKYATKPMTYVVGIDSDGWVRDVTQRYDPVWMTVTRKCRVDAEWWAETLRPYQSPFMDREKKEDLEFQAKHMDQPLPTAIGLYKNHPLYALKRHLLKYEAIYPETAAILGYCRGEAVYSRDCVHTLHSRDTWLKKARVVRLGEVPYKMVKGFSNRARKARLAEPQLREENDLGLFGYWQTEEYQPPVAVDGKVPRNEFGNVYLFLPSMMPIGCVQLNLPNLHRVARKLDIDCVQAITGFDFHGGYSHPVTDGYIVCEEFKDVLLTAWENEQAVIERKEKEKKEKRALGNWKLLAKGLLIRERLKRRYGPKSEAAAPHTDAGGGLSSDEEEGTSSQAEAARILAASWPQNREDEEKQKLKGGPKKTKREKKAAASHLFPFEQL
Chain of UniProt Q9NZ09 (Q9NZ09 whole entry, looked up): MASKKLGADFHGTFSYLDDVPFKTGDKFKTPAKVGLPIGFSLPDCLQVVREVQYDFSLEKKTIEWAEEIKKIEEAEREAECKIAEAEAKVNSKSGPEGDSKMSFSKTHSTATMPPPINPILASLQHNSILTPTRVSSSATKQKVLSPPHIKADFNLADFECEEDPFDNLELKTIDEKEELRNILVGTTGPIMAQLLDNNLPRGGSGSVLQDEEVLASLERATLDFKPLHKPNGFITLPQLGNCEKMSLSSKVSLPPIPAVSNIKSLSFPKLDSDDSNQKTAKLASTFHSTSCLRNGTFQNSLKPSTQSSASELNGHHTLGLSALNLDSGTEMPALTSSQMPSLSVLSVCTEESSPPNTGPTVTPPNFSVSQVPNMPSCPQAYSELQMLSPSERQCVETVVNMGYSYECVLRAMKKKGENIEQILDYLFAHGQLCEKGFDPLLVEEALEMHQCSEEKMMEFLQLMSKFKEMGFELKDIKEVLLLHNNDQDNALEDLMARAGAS
Chain of UniProt Q9BZH6 (Q9BZH6 whole entry, looked up): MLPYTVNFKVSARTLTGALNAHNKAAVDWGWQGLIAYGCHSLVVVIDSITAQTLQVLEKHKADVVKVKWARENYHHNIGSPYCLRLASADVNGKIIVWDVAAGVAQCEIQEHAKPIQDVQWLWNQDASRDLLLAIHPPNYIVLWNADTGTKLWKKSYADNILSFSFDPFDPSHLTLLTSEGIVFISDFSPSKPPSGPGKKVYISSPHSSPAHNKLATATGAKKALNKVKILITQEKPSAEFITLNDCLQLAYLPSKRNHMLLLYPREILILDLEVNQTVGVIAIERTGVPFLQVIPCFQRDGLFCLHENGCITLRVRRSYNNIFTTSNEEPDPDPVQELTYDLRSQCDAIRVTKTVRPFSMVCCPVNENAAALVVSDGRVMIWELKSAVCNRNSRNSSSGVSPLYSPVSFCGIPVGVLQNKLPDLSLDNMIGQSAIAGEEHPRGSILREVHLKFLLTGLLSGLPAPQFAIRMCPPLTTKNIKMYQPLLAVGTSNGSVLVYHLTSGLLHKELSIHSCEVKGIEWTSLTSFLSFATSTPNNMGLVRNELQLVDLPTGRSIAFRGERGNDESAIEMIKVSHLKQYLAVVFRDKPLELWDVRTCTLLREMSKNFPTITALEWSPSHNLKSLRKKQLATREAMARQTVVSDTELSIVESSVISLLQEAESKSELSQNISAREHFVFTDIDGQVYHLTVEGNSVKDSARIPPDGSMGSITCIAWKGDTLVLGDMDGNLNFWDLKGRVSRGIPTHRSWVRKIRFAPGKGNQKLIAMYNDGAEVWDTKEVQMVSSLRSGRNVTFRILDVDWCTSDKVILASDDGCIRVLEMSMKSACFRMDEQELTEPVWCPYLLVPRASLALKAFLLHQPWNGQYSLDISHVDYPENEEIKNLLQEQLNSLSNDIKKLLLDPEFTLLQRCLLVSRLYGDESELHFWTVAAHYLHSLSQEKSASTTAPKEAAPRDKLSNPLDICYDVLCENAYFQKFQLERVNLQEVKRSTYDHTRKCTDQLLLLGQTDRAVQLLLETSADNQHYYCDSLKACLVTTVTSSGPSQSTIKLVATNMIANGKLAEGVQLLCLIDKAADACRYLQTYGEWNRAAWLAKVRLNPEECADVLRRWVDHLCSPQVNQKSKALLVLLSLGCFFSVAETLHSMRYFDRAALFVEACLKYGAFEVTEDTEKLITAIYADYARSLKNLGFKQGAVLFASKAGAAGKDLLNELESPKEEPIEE
Chain of UniProt Q9NRW7 (Q9NRW7 whole entry, looked up): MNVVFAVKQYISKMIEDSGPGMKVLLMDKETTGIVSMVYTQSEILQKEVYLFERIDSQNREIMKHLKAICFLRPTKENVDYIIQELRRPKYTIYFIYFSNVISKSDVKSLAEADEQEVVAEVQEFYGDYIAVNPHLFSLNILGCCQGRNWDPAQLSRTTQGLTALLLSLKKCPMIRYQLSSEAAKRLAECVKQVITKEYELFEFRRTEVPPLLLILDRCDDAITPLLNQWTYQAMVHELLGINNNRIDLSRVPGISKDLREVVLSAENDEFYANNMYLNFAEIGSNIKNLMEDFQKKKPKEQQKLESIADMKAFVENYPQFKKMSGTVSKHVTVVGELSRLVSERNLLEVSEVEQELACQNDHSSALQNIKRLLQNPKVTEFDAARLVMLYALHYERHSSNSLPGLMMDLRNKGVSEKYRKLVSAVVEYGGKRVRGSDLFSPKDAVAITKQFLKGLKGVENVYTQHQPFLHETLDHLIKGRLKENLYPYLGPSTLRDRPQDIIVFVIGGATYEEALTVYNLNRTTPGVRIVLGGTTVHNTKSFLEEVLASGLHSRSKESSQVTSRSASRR
Chain of UniProt Q9Y3C8 (Q9Y3C8 whole entry, looked up): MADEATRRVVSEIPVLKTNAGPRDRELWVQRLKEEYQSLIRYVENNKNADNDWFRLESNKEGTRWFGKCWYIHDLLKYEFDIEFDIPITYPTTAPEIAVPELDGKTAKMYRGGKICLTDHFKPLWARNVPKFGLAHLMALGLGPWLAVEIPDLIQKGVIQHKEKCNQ

Compound in the first assay: CC1Cc2ccccc2N1C(=O)C1CCCN(C1)C(=O)CCl (mixture of isomers) [TRIM25 ligand 11 (diastereomer mixture)]
Briefly: probe-labelled cysteine peptide fold change vs DMSO (competition) (log2 fold change); higher = less target engagement (more negative = stronger competition). The note with it: 10 µM; THP-1; incubation time: 4 h.
On to “VPS13C_Q709C8_2276+2289_GIEHSLIEENCGVVVESIQVTLECGLGHR (UniProt Q709C8)”, for which the “probe-labelled cysteine peptide fold change” value worked out at 0.105.
As to “TXN2_Q99757_90+93_VVNSETPVVVDFHAQWCGPCK (UniProt Q99757)”, the “probe-labelled cysteine peptide fold change” value is -0.411.
As to “TXN2_Q99757_93_VVNSETPVVVDFHAQWCGPCK (UniProt Q99757)”, the “probe-labelled cysteine peptide fold change” value was -0.376.
Still for that read-out and setting: then “TXNDC11_Q6PKC3_815_ECLQSEAVLQR (UniProt Q6PKC3)”, with -0.111; and “TYW1B_Q6NUM6_581_ELVDLIPEYEIACEHEHSNCLLIAHR (UniProt Q6NUM6)”, with 0.268.
For “TRPM7_Q96QT4_1426_DQETVCSK (UniProt Q96QT4)”, the “probe-labelled cysteine peptide fold change” value is -0.118.
For the target “TXNRD2_Q9NNW7_279_GCAPSR (UniProt Q9NNW7)”, the “probe-labelled cysteine peptide fold change” value amounted to 0.829.
Consider XPC_Q01831_514_MCSDGEK (UniProt Q01831), for which the “probe-labelled cysteine peptide fold change” value is -0.0167.
In the case of “UHRF1_Q96T88_497_TAEQSCDQK (UniProt Q96T88)”, the “probe-labelled cysteine peptide fold change” value worked out at 0.0456.
Take “UFC1_Q9Y3C8_116_ICLTDHFK (UniProt Q9Y3C8)”: the “probe-labelled cysteine peptide fold change” value was -0.127.
For the target “USP20_Q9Y2K6_8_DLCPHLDSIGEVTKEDLLLK (UniProt Q9Y2K6)”, the “probe-labelled cysteine peptide fold change” value was -0.12.
Consider “TXNL1_O43396_135+137+149_AGCECLNESDEHGFDNCLR (UniProt O43396)”, for which the “probe-labelled cysteine peptide fold change” value was -0.02.
Turning to “VAT1L_Q9HCJ6_253+255_ISAEGVDIVLDCLCGDNTGK (UniProt Q9HCJ6)”, the “probe-labelled cysteine peptide fold change” value is 0.196.
For “WDR11_Q9BZH6_411_NSSSGVSPLYSPVSFCGIPVGVLQNK (UniProt Q9BZH6)”, the “probe-labelled cysteine peptide fold change” value was -0.0944.
Still for that read-out and setting: then “UBR4_Q5T4S7_4146_QAACTIVEALATIPSR (UniProt Q5T4S7)”, with 0.0371; and “TTC14_Q96N46_165_DIAHLEITALCPLR (UniProt Q96N46)”, with 0.0661.
Still for that read-out and setting: the same measure for “UNC45A_Q9H3U1_503_ALVGLCK (UniProt Q9H3U1)”: 0.0324.
In the case of “TXNRD1_Q16881_577_IICNTK (UniProt Q16881)”, the “probe-labelled cysteine peptide fold change” value worked out at 0.634.
Regarding “TXNRD1_Q16881_339_EYCISSDDLFSLPYCPGK (UniProt Q16881)”, the “probe-labelled cysteine peptide fold change” value was determined as 0.364.
For “UBAP1_Q9NZ09_243_ATLDFKPLHKPNGFITLPQLGNCEK (UniProt Q9NZ09)”, the “probe-labelled cysteine peptide fold change” value was -0.241.
As for “VCPIP1_Q96JH7_207+219_SQECLIPVHVDGDGHCLVHAVSR (UniProt Q96JH7)”, the “probe-labelled cysteine peptide fold change” value is -0.42.
For “UGP2_Q16851_123_LNGGLGTSMGCK (UniProt Q16851)”, the “probe-labelled cysteine peptide fold change” value is -0.0886.
The same measure, in the same setting: then “WDR91_A4D1P6_246_LGDSELAMVCSQR (UniProt A4D1P6)”, with -0.0616; and “VPS45_Q9NRW7_359_NLLEVSEVEQELACQNDHSSALQNIK (UniProt Q9NRW7)”, with 0.273.

The assay is the same for the next values; noted with them: 50 µM; THP-1; incubation time: 4 h.
As for “WDR37_Q9Y2I8_329_TANLYDVETSELVHSLTGHDQELTHCCTHPTQR (UniProt Q9Y2I8)”, the “probe-labelled cysteine peptide fold change” value is -0.193.
Regarding “UBE2Z_Q9H832_243_NYNECIR (UniProt Q9H832)”, the “probe-labelled cysteine peptide fold change” value was -0.0648.
As for “WDR26_Q9H7D7_238_CELTPLK (UniProt Q9H7D7)”, the “probe-labelled cysteine peptide fold change” value is -0.0732.
Same read-out and setting: then “VPS18_Q9P253_947_ADLDELVAAECVYCGELMIR (UniProt Q9P253)”, with 0.481; and “WDR12_Q9GZL7_185_ALHCCR (UniProt Q9GZL7)”, with 0.103.
The same measure, in the same setting: the same measure for “WDR55_Q9H6Y2_5_TCEERPAEDGSDEEDPDSMEAPTR (UniProt Q9H6Y2)”: -0.645; for “UBE2E1_P51965_131_IYHCNINSQGVICLDILK (UniProt P51965)”: 0.188.
Same read-out and setting: the same measure for “URB2_Q14146_1380_LHNVLFSILQCHPK (UniProt Q14146)”: 0.859.
In the case of “USP34_Q70CQ2_2033_CQVADMK (UniProt Q70CQ2)”, the “probe-labelled cysteine peptide fold change” value is 0.0671.
Turning to “TYK2_P29597_1140_CPCEVYHLMK (UniProt P29597)”, the “probe-labelled cysteine peptide fold change” value is -0.214.
Consider “UAP1L1_Q3KQV9_50_AALLAELALLEPEALREHCR (UniProt Q3KQV9)”, for which the “probe-labelled cysteine peptide fold change” value was found to be 0.0782.
In the case of “TTC37_Q6PGP7_600_DFNCWESLGEAYLSR (UniProt Q6PGP7)”, the “probe-labelled cysteine peptide fold change” value was -0.0643.
With “WDFY1_Q8IWB7_189_LEQNTCSVITTLK (UniProt Q8IWB7)”, the “probe-labelled cysteine peptide fold change” value worked out at 0.551.
Turning to “VCP_P55072_105_LGDVISIQPCPDVK (UniProt P55072)”, the “probe-labelled cysteine peptide fold change” value is -0.113.
“TRMT1_Q9NXH9_351_QALVFQCVGCGAFHLQR (UniProt Q9NXH9)”: the “probe-labelled cysteine peptide fold change” value came out at 0.318.
With “TTC27_Q6P3X3_374_NNPVHTLTEVELLAFTSCLLSQPK (UniProt Q6P3X3)”, the “probe-labelled cysteine peptide fold change” value is 0.421.
With “VPS13C_Q709C8_2276+2289_GIEHSLIEENCGVVVESIQVTLECGLGHR (UniProt Q709C8)”, the “probe-labelled cysteine peptide fold change” value was -0.00969.
Still for that read-out and setting: then “TXN2_Q99757_90+93_VVNSETPVVVDFHAQWCGPCK (UniProt Q99757)”, with -1.31.
Consider “TXN2_Q99757_93_VVNSETPVVVDFHAQWCGPCK (UniProt Q99757)”, for which the “probe-labelled cysteine peptide fold change” value was -1.25.
The same measure, in the same setting: the same measure for “TXNDC11_Q6PKC3_815_ECLQSEAVLQR (UniProt Q6PKC3)”: -0.159; for “TYW1B_Q6NUM6_581_ELVDLIPEYEIACEHEHSNCLLIAHR (UniProt Q6NUM6)”: 0.256.
On the same count and under the same terms, the same measure for “TRPM7_Q96QT4_1426_DQETVCSK (UniProt Q96QT4)”: -0.219; for “TXNRD2_Q9NNW7_279_GCAPSR (UniProt Q9NNW7)”: 0.386; for XPC_Q01831_514_MCSDGEK (UniProt Q01831): -0.0661.
For “UHRF1_Q96T88_497_TAEQSCDQK (UniProt Q96T88)”, the “probe-labelled cysteine peptide fold change” value is -0.184.
As for “UFC1_Q9Y3C8_116_ICLTDHFK (UniProt Q9Y3C8)”, the “probe-labelled cysteine peptide fold change” value was -0.0548.
Turning to “USP20_Q9Y2K6_8_DLCPHLDSIGEVTKEDLLLK (UniProt Q9Y2K6)”, the “probe-labelled cysteine peptide fold change” value was -0.352.
“TXNL1_O43396_135+137+149_AGCECLNESDEHGFDNCLR (UniProt O43396)”: the “probe-labelled cysteine peptide fold change” value is -0.634.
Regarding “VAT1L_Q9HCJ6_253+255_ISAEGVDIVLDCLCGDNTGK (UniProt Q9HCJ6)”, the “probe-labelled cysteine peptide fold change” value is -0.072.
As for “WDR11_Q9BZH6_411_NSSSGVSPLYSPVSFCGIPVGVLQNK (UniProt Q9BZH6)”, the “probe-labelled cysteine peptide fold change” value was -0.0348.
In the case of “UBR4_Q5T4S7_4146_QAACTIVEALATIPSR (UniProt Q5T4S7)”, the “probe-labelled cysteine peptide fold change” value is -0.0346.
As to “TTC14_Q96N46_165_DIAHLEITALCPLR (UniProt Q96N46)”, the “probe-labelled cysteine peptide fold change” value came to 0.0914.
As for “UNC45A_Q9H3U1_503_ALVGLCK (UniProt Q9H3U1)”, the “probe-labelled cysteine peptide fold change” value was determined as 0.188.
Turning to “TXNRD1_Q16881_577_IICNTK (UniProt Q16881)”, the “probe-labelled cysteine peptide fold change” value was determined as 0.851.
Regarding “TXNRD1_Q16881_339_EYCISSDDLFSLPYCPGK (UniProt Q16881)”, the “probe-labelled cysteine peptide fold change” value turned out to be 0.552.
Consider “UBAP1_Q9NZ09_243_ATLDFKPLHKPNGFITLPQLGNCEK (UniProt Q9NZ09)”, for which the “probe-labelled cysteine peptide fold change” value is -0.382.
On to “VCPIP1_Q96JH7_207+219_SQECLIPVHVDGDGHCLVHAVSR (UniProt Q96JH7)”, for which the “probe-labelled cysteine peptide fold change” value was -1.06.
For “UGP2_Q16851_123_LNGGLGTSMGCK (UniProt Q16851)”, the “probe-labelled cysteine peptide fold change” value is -0.138.
In the case of “WDR91_A4D1P6_246_LGDSELAMVCSQR (UniProt A4D1P6)”, the “probe-labelled cysteine peptide fold change” value is -0.273.
Still for that read-out and setting: then “VPS45_Q9NRW7_359_NLLEVSEVEQELACQNDHSSALQNIK (UniProt Q9NRW7)”, with -0.0913.
